Results: PubChem BioAssay (NCI)
Compounds without any hit were thinned out: in the full panel of roughly 79,000, 15% have a hit. Cut-off read from the data, not from the text of the source: active = growth inhibition above about 70%; inactive = the rest.

Columns and labels:
[1] = NCI Yeast Anticancer Drug Screen. Data for the rad50 strain (AID 155);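 note: 0% = growth of vehicle-only cultures of the same strain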; conditions: S. cerevisiae rad50 strain growth inhibition; at 50.0 µM; active compounds read high
Outline: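 Genetically altered yeast (DNA repair pathway); compound treatment; growth inhibition vs vehicle ctrl.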

[2] = NCI Yeast Anticancer Drug Screen. Data for the mec2-1 strain (AID 157); conditions: S. cerevisiae mec2-1 strain, at 50.0 µM, active compounds read high
Outline: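 Using mec2-1 yeast: add compound, measure growth, express inhibition versus vehicle-treated cultures.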

[3] = NCI Yeast Anticancer Drug Screen. Data for the sgs1 mgt1 strain (AID 161);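 note: 0% = growth of cultures given vehicle only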; conditions: S. cerevisiae sgs1 mgt1 strain, at 50.0 µM, active compounds read high
Outline: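 Compounds are added to genetically altered yeast, and growth is compared with cultures given vehicle alone to give percent inhibition.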

[4] = NCI Yeast Anticancer Drug Screen. Data for the cln2 rad14 strain (AID 165);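 note: 0% = growth equal to vehicle treated cultures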; conditions: S. cerevisiae cln2 rad14 strain, at 50.0 µM, active compounds read high
Outline: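 Yeast strain cln2 rad14, bearing defects in cell cycle control and DNA repair, serves as the test system; values reflect growth inhibition compared with vehicle.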

[5] = NCI Yeast Anticancer Drug Screen. Data for the bub3 strain (AID 167); conditions: S. cerevisiae bub3 mutant strain, at 50.0 µM, active compounds read high
Outline: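 Yeast carrying a defined mutation is treated with each compound, and growth is compared with that of vehicle-exposed cells to give inhibition.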

[6] = NCI Yeast Anticancer Drug Screen. Data for the mlh1 rad18 strain (AID 175); conditions: S. cerevisiae mlh1 rad18 strain growth inhibition; at 50.0 µM; active compounds read high
Outline: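 Steps: expose repair-defective yeast to compound; measure growth; express inhibition against vehicle-treated controls.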

Measured: growth inhibition

NC(=O)C(O)C(O)CO (stereo unspecified)
inactive: [1] -8.8% | [2] -9.35% | [3] -15.2% | [4] 7.2% | [5] -8.8% | [6] -5.25%

O=C(O)C12C3CCC(CC3)C1(C(=O)O)C1CCC2C1 (stereo unspecified)
inactive: [1] -57.6% | [2] -12.4% | [3] -12.1% | [4] -24.1% | [5] 5.05% | [6] -1.2%

CCCCCC/C=N\NC(N)=S
inactive: [1] -17.1% | [2] 14.2% | [3] 30.4% | [4] -71.1% | [5] 17.9% | [6] 28.2%

CCOC(=O)c1ccc(N=NC2Sc3nc4ccccc4n3C2=O)cc1 (stereo unspecified)
inactive: [1] -23.6% | [2] -2.4% | [3] -2.65% | [4] -51.4% | [5] 21.8% | [6] -6.3%

COC(=O)c1ccc(SCCC(C)=O)cc1
inactive: [1] -8% | [2] 5.3% | [3] -12.1% | [4] 9.9% | [5] 25.9% | [6] 0.7%

O=C(CC12C3C4C1C1C2C3C41CC(=O)NO)NO (stereo unspecified)
inactive: [1] -28.8% | [2] -28.1% | [3] -29.2% | [4] 11.9% | [5] -19.9% | [6] -10.9%

CC12CCCCC1C(C(C)(C)OC(=O)c1ccc([N+](=O)[O-])cc1)CC2 (stereo unspecified)
inactive: [1] 15% | [2] 8.2% | [3] 17.4% | [4] -8.85% | [5] 12.6% | [6] 21.1%

CC(C)C(N)C(=O)NC(C(=O)O)C(C)C (stereo unspecified)
inactive: [1] 12.8% | [2] -9.35% | [3] -4.3% | [4] -19.5% | [5] -0.6% | [6] 19.3%

CNc1cc2oc(=O)cc(C)c2cc1C
inactive: [1] 19.8% | [2] -12.5% | [3] 6.8% | [4] 3.6% | [5] 14.2% | [6] 10.4%

CC(O)CNCc1ccc(N(C)C)cc1 (stereo unspecified)
inactive: [1] -15.8% | [2] 0.4% | [3] 6.8% | [4] -8.85% | [5] -4.65% | [6] 13.7%

O=C(/C=N\O)c1ccccc1[N+](=O)[O-]
inactive: [1] -5.6% | [2] -4.85% | [3] 7.6% | [4] -37.5% | [5] -1.35% | [6] -19.1%

NC(=O)C12OC1(Cl)CCCC2(Cl)Cl (stereo unspecified)
inactive: [1] 1.05% | [2] -27.9% | [3] 8.5% | [4] 9.05% | [5] 18% | [6] 18.2%

Cc1ccc2c(c1)Cc1cc(C)ccc1-2
inactive: [1] 25.1% | [2] 12.4% | [3] 14.4% | [4] 7.65% | [5] 31.2% | [6] 19.4%

CCOc1ccc(-c2cc(-c3ccc(OCC)cc3)cc(-c3ccc(OCC)cc3)c2)cc1
inactive: [1] -2.05% | [2] -9.7% | [3] 1.3% | [4] -7.2% | [5] -5.05% | [6] -2.85%

O=C1OC(Oc2ccccc2OC2OC(=O)c3ccccc32)c2ccccc21 (stereo unspecified)
inactive: [1] -6.9% | [2] 3.7% | [3] 0.4% | [4] 5.95% | [5] -5.05% | [6] 9.85%

CCOC(=O)CCCc1ccccc1
inactive: [1] -13.2% | [2] -32.5% | [3] -2.65% | [4] 32.2% | [5] 4.05% | [6] -2.25%

C[C@@]1(CO)O[C@H]1CCC#C[Si](C)(C)C
inactive: [1] -20.9% | [2] -32.4% | [3] -20.2% | [4] 6.7% | [5] -14.2% | [6] 1.05%

Nc1c(Br)cc(Br)c(C(=O)O)c1Br
inactive: [1] 6.35% | [2] -16.1% | [3] 10.8% | [4] 2.8% | [5] -15.2% | [6] -1.75%

CCOC(=O)NC(Nc1ccc(F)c(F)c1)(C(=O)OCC)C(F)(F)F (stereo unspecified)
inactive: [1] 5.4% | [2] -1.3% | [3] -9.1% | [4] 15.4% | [5] 9.75% | [6] 39.5%

COc1cc2c(cc1OC)C1CC(CC(N)=O)(C(N)=O)CCN1CC2 (stereo unspecified)
inactive: [1] 2.35% | [2] 16.6% | [3] 14.6% | [4] -49.5% | [5] 1.5% | [6] 17.5%

C/C=C(\C)C(=O)N1c2ccccc2CC1c1c(C)[nH]c2ccccc12 (stereo unspecified)
inactive: [1] 29.1% | [2] 3.65% | [3] 21.2% | [4] 19.9% | [5] 23.8% | [6] 11.1%

O=CCCc1ccccc1
inactive: [1] 31.6% | [2] -22.1% | [3] -22.2% | [4] -29.6% | [5] 22% | [6] 56.1%

C[n+]1cccc2cc(Br)ccc21
inactive: [1] -5.3% | [2] -8.6% | [3] -13.2% | [4] 9.7% | [5] 11.6% | [6] -15.5%

CC(C)(C)C(=O)C(Cc1ccccc1)C(=O)C(C)(C)C
inactive: [1] 2.6% | [2] -11.8% | [3] 2.15% | [4] 16.8% | [5] 5.45% | [6] -1.95%

CC(=O)Nc1cc2c(cc1C=O)OCO2
inactive: [1] 19.6% | [2] 9.7% | [3] -0.6% | [4] -32.3% | [5] -2.5% | [6] 11.3%

COc1cc2c(cc1O)[C@@H]1Cc3c(cc(OC)c(OC)c3Oc3cc4c(cc3OC)CCN(C)[C@@H]4Cc3ccc(O)cc3)[C@H](C2)N1C
inactive: [1] 14.9% | [2] 8.75% | [3] 0.15% | [4] 12.1% | [5] -10.4% | [6] -56%

Nc1ncnc2c1ccn2Cc1c(F)cccc1Cl
inactive: [1] -0.8% | [2] -7.3% | [3] -10.9% | [4] -1.2% | [5] 6.05% | [6] -13.6%

CCO[C@@H]1C2C=CC(C2)[C@H]1[N+](=O)[O-] (stereo partly specified)
inactive: [1] -11.8% | [2] 12.2% | [3] -5.65% | [4] 15.4% | [5] 3.05% | [6] -5.4%

Cc1ccc(C(C)C)nc1
inactive: [1] 17.1% | [2] 18.5% | [3] 19.1% | [4] 25.2% | [5] 22.5% | [6] 26.7%

CCOC(=O)C(NC(=O)CC)(C(F)(F)F)P(=O)(OCC)OCC (stereo unspecified)
inactive: [1] -22.5% | [2] -12.3% | [3] -35.7% | [4] -11.8% | [5] 14.1% | [6] -9.35%

O=C(NN1C(=O)C(Cl)C1c1ccc([N+](=O)[O-])cc1)c1ccccc1O (stereo unspecified)
inactive: [1] -16.2% | [2] -19.2% | [3] -35.7% | [4] -6.45% | [5] -26% | [6] -20.1%

FC(F)(F)c1cc(Cl)c2ccc3ccccc3c2n1
inactive: [1] 8.65% | [2] 5.3% | [3] 1.9% | [4] -62.4% | [5] 3.65% | [6] -12.8%

CC1(C)OC(=O)C=C[C@@]2(C)C1CC(=O)C1(C)C2CCC2(C)C(c3ccoc3)OC(=O)[C@H]3O[C@]321 (stereo partly specified)
inactive: [1] 2.55% | [2] -24.3% | [3] 11.3% | [4] 9.95% | [5] -7% | [6] -6.25%

COCCN(CCOC)C(=O)Nc1cccc(Cl)c1
inactive: [1] 30.4% | [2] 6.3% | [3] 15.9% | [4] 8.35% | [5] 5.45% | [6] 10.2%

CN1CCCC1=Nc1ccc([N+](=O)[O-])cc1
inactive: [1] 23.1% | [2] -3.55% | [3] 23% | [4] -29.3% | [5] -11.9% | [6] 25.9%

C#CCOc1ccc(O)c(C(=O)OCCCOC(=O)c2cc(OCC#C)ccc2O)c1
inactive: [1] 16.1% | [2] 6.95% | [3] -3.9% | [4] 16.9% | [5] -2.1% | [6] 15.1%

CCCCc1c2c(nc3c1CCC/C3=C\c1ccccc1)C(=O)CCC2
inactive: [1] 15.8% | [2] 9.1% | [3] 3.2% | [4] 12.2% | [5] 30.6% | [6] 18.1%

CC(C)c1cccc(C(C)C)c1NC(=O)OC1CCCCC1C (stereo unspecified)
inactive: [1] -21.1% | [2] -17.6% | [3] 7% | [4] -1.95% | [5] -4.65% | [6] -6.4%

CCCC1C(CC)C(NC)C(C#N)(C#N)C1(C#N)C#N (stereo unspecified)
inactive: [1] 7.05% | [2] 38.9% | [3] 8.95% | [4] 26.3% | [5] 8.3% | [6] 7.25%

CCC1(CC)OC(=O)C(=O)N1N(C)C
inactive: [1] -16.9% | [2] -0.8% | [3] -13.9% | [4] -15.2% | [5] -10.9% | [6] -13.7%

CCn1c(C)[n+](CC)c2ccc(C(C)=O)cc21
inactive: [1] -0.35% | [2] -19.7% | [3] -3.95% | [4] 8.95% | [5] 2.55% | [6] -8.75%
